Screening results: PubChem, National Center for Advancing Translational Sciences (NCATS)
An excerpt weighted towards active compounds, which were near 0.41% of everything screened.
TRPV1 PAM: potentiators of human vanilloid receptor 1 (TRPV1); 320,000 tested, 0.02% active; potentiation, % at 8.33 µM; AID 540277; TRPV1-expressing cells, Fluo-8 calcium influx, capsaicin EC20 potentiation; in the data active = potentiation above about 80%; inconclusive = between about 30% and that limit; also: 0% is about no effect
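Fluo-8 calcium influx in TRPV1-expressing cells, kinetic read (ex 480/em 520 nm). Compound added and read 3 min for agonist activity, followed by capsaicin at EC20 final and 2 min further read for enhancement.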
TRPML1 inh: inhibitors of human TRPML1 channel; Q9GZU1; TRPML1-inducible cells, Ca2+ dye fluorescence, FDSS; stronger effect = lower value; inhibition of EC80 agonist-evoked calcium signal; activity change, negative = inhibition, % (test concentration not listed); 390,000 tested, 0.02% active; AID 624415; in the data active = activity change below about -50%; inconclusive = between about -30% and that limit;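 also: stimulus is agonist 54-4 at its EC80 concentration; % is scaled to controls: 0 for no effect and ±100 for the full control effect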
Target sequence (Q9GZU1 whole entry, looked up): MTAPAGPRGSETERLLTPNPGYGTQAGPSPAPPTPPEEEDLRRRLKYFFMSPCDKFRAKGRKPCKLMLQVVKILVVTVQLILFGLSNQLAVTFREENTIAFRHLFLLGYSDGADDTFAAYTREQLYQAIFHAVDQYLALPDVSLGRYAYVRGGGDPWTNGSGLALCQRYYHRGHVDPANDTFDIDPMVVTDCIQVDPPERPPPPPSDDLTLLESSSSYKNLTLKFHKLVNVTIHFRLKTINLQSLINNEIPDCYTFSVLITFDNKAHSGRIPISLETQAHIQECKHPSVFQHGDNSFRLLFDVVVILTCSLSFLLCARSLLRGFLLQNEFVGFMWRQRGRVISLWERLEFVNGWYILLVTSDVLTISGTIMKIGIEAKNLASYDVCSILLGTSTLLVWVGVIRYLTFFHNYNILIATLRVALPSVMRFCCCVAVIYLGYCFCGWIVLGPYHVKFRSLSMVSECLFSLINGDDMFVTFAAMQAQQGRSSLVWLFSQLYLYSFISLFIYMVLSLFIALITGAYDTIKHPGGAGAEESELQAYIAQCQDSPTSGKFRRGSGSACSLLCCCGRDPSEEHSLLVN
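TRPML1-DL cells, Tet-induced overnight (~16 h, 37 °C) at 1,500 cells/well, were loaded with Ca8 no-wash dye plus quencher for 45-90 min at room temperature. Compounds were pinned during FDSS kinetic reading; agonist 54-4 at EC80 (4 uM final) then added.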
TRPML1 ag: human mucolipin-1 channel agonism | TRPML1-expressing cells, Ca2+ dye fluorescence, FDSS | activation, % (concentration not given with the values) | 410,000 tested, 0.12% active | Q9GZU1; in the data active = activation above about 50%; inconclusive = mostly about 30% to 49%; also: 0% is about no effect
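TRPML1-DL cells, Tet-induced overnight (~16 h, 37 degrees C), loaded 45-90 min at room temperature with Ca8 no-wash calcium dye plus quencher. FDSS fluorescence: 10 s baseline, compound pin-transfer, 110 s agonist read, then EC80 54-4 (4uM final) and 110 s antagonist read.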
TRPV1 agonist: human TRPV1 agonism; Q8NER1; TRPV1-expressing cells, Fluo-8 calcium influx, agonist mode; activation, % at 8.33 µM; 320,000 tested, 0.19% active; in the data active = activation above about 80%; inconclusive = between about 30% and that limit; also: 0% is about no effect
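TRPV1-expressing cells were cultured overnight at 35.5C and loaded with Fluo-8 calcium dye for 40 to 90 min at room temperature. After a 10 s baseline, compound was added and calcium influx was read kinetically for 3 min (ex 480/em 520 nm).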
A-T KAP1 phos: candidate therapy for ataxia-telangiectasia; F2112 A-T fibroblasts, KAP-1 phosphorylation AlphaLISA; neocarzinostatin DNA damage 30 min before lysis; Potency, µM (doses to about 57.5 µM), for the others: at the highest dose activation, hits mostly activators; 320,000 tested, 0.19% active; AID 485349; active = well fitted activation curve with a large enough effect; inconclusive = small, poorly fitted or top-dose-only effect; inactive = no such curve, though single readings can be large or run the other way; also: potency is read from the fitted curve at half-maximal effect; % of control where 0% means no effect; nearly all actives have a fitted effect of over 45% in size
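hTERT-immortalized A-T patient fibroblasts (F2112), 500 cells/well in OPTI-MEM, 1% FBS, got compounds for 60 min, then NCS for 30 min at 37C. Lysates were then assayed for phospho-KAP-1 by AlphaLISA (anti-pKAP1 donor, anti-KAP1 acceptor beads), 6 hr at 25C.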
Numbers without * were called inactive; u = inconclusive; x = not tested or not shown.

SMILES	TRPV1 PAM	TRPML1 inh	TRPML1 ag	TRPV1 agonist	A-T KAP1 phos
CN(C)c1ccc(/C=C/C(=O)c2cccnc2)cc1	-4	-25	115*	85*	-23%
O=C(NN=Cc1c(O)ccc2ccccc12)c1ccc2c(c1)OCO2	x	-21	7	x	-25%
CCOC(=O)[C@H]1[C@H]2COc3ccc(OC)cc3[C@@H]2N2C(=O)c3cc(C)ccc3NC(=O)[C@@]12C	12	28	1	99*	4%
COc1ccc(N2CCN(C(c3ccccc3)c3nnnn3C(C)(C)C)CC2)cc1 (centres undefined)	x	x	2	x	x
C[n+]1ccnc2cc(Cl)ccc21	x	x	5	x	x
O=[N+]([O-])c1ccc(/C=N/Nc2nc(N3CCCCCC3)nc(N3CCCCCC3)n2)o1	18	3	0	0	-2%
Fc1ccc(/C=C/c2ccc3ccccc3n2)cc1	x	x	0	x	x
CCC(C)Sc1cccc(-c2nc3ccc(C)cn3c2NC2CCCCC2)c1 (centres undefined)	u	-3	1	u	25µM*
CCOc1ccc(/C=C/c2nc(C#N)c(NCCCOC)o2)cc1	-6	10	-1	15	9%
c1ccc2c(N3CCCCC3)nc(N3CCCC3)nc2c1	12	-3	1	0	22%
COc1cc(/C=C(\C#N)c2nc3ccccc3o2)ccc1O	-4	-3	53*	u	-7%
Oc1cc(O)c(/C=C/c2ccnc3ccccc23)c(O)c1	x	x	0	x	x
O=C(C[N+]12CCCc3cccc(c31)CCC2)c1ccccc1	x	x	0	x	x
Cc1onc(-c2ccccc2)c1C(=O)NNC(=S)NC(=O)c1ccc(Cl)cc1Cl	-36	18	91*	u	-6%
COc1ccccc1N1CCN(C2CCCN(C(=O)c3cc(C4CC4)on3)C2)CC1 (centres undefined)	-3	-61*	1	6	-1%
Cc1cccc(NC(=S)NC(=O)Cc2ccccc2)c1C	8	-22	u	u	-7%
CCCC[n+]1c2ccccc2cc2ccccc21	-20	4	2	20	u
CNc1nc(NCc2ccco2)c2ccccc2n1	x	x	70*	x	x
NC(=O)[C@@H]1CC2(CC(c3cccc(NC(=O)CC(c4ccccc4)c4ccccc4)c3)=NO2)CN1C(=O)COc1ccc(Cl)cc1 (some centres undefined)	-3	0	0	-1	35µM*
CC1CCN(Cc2cc(=O)oc3ccc(C(C)C)cc23)CC1	-4	-21	1	u	35%
Cc1cc(Nc2ccccc2)n2nc(C)c(-c3ccccc3)c2n1	u	36	3	1	28µM*
CC1=C/C(=C\C=C(C#N)C#N)N(C)c2ccccc21	0	47	18	12	13µM*
O=C(Nc1ccncc1)c1ccc(Cl)cc1	-6	3	3	u	6%
CCN(CC)c1ccc2c(c1)OC(N)=C(C#N)C2c1cccnc1 (centres undefined)	-6	6	70*	27	1%
O=C(O)c1ccc(Nc2c3ccccc3nc3ccccc23)cc1	-23	0	2	2	28µM*
SMILES	TRPV1 PAM	TRPML1 inh	TRPML1 ag	TRPV1 agonist	A-T KAP1 phos
COC(C(=O)C(O)C(C)O)C1Cc2cc3cc(OC4CC(OC5CC(O)C(O)C(C)O5)C(O)C(C)O4)c(C)c(O)c3c(O)c2C(=O)C1OC1CC(OC2CC(OC3CC(C)(O)C(O)C(C)O3)C(O)C(C)O2)C(O)C(C)O1 (centres undefined)	x	x	4	x	x
Cc1cccc(S(=O)(=O)c2c(N)n(Cc3ccco3)c3nc4ccccc4nc23)c1	-4	-5	4	6	20%
O=C1c2cccnc2C(Nc2ccc(Br)cc2)N1Cc1cccs1 (centres undefined)	-27	5	0	84*	0%
CCOC(=O)/C=C/c1ccc2c(c1)S(=O)(=O)N(C1CCCC1)[C@H]2CC(=O)OCC	x	x	2	x	x
COC(=O)N/N=C/c1ccc(-c2cccc(Cl)c2)o1	-4	5	0	21	-7%
CN(C)c1ccc(C=C2C(=O)c3ccccc3C2=O)cc1	x	x	51*	x	x
C(=C\c1c[nH]c2ccccc12)/c1ccc2ccccc2n1	x	x	16	x	x
CCCCN(CCC(=O)O)c1ccc(/C=C/c2ccnc3ccccc23)cc1	x	x	99*	x	x
Cc1c(Cl)ccc2sc(NC(=O)c3ccco3)nc12	11	-2	0	90*	u
Cc1ccc2c(c1)C(=O)CC(O)(C(F)(F)F)O2 (centres undefined)	2	-13	0	-1	3.5µM*
c1ccc2c(c1)oc1c(NCCN3CCOCC3)ncnc12	1	6	0	6	-6%
Cc1cccc(C(=O)NC(=S)NNC(=O)Cc2ccccc2)c1	1	-22	21	10	1%
CC(C)(C)OC(=O)N1CSC[C@H]1C(=O)NC[C@H](CC(=O)O)c1ccc(Cl)cc1	0	-20	2	-6	7.1µM*
Cc1ccc2nc(/C=C/c3ccc(N(C)C)cc3)ccc2c1	x	x	20	x	x
COc1ccc(NC(=O)c2ccccc2OCC(=O)Nc2ccc(Br)cc2)cc1	x	x	0	x	x
CCn1nc(C)cc1C(=O)N1CCCC(Nc2ccc(C(C)C)cc2)C1 (centres undefined)	-8	10	1	81*	1%
CC(=O)NC(Cc1c(F)c(F)c(F)c(F)c1F)C(=O)NCC(N)C(=O)c1ccccc1 (centres undefined)	x	x	0	x	x
CC(C)c1ccc2oc(=O)cc(CN3CCCCC3)c2c1	2	-7	0	u	35µM*
Cc1ccc(-n2nc(C(=O)N3CCOCC3)cc2-c2ccc(Cl)cc2)cc1	1	0	1	89*	-4%
CC(C)(C)n1ncc2c(=O)n(Cc3ccc(C(F)(F)F)cc3)cnc21	x	10	2	x	x
CC(C)(C)n1ncc2c(=O)n(Cc3ccc(C#N)cc3F)cnc21	x	23	0	x	x
C#CCOCCOCCOCCNc1nc(N2CCN(C(=O)[C@H](CCC(=O)O)n3cc(C(N)CO)nn3)CC2)nc(N2CCN(C(=O)[C@H](CCC(=O)O)n3cc(C(N)CC(C)C)nn3)CC2)n1 (some centres undefined)	u	x	x	-4	18µM*
O=C(/C=C/c1ccc(N2CCC(c3ccccc3)=N2)cc1)c1ccccc1	13	-3	87*	23	-1%
CC(C)(C)C(=O)CSc1ncnc2c1cnn2Cc1ccccc1	-13	8	4	90*	1%
CCN(CC)CCCNC(=O)c1cn(CC(C)C)c(=O)c2c1c1ccccc1n2C	-7	9	-1	1	u
Cc1ccc(Cn2c(=N)c(C(=O)NCC3CCCO3)cc3c(=O)n4cccc(C)c4nc32)cc1 (centres undefined)	-11	-4	-1	82*	1%
CC(C)(C)c1ccc(/C=C/C(=O)Nc2cccnc2)cc1	-20	-4	0	101*	-18%
CCOc1ccccc1-n1c(=S)sc2c(=O)n(-c3ccc(C)cc3)c(=S)[nH]c21	7	u	66*	3	-2%
Cc1ccc(/C=N/N(C)S(=O)(=O)c2ccc(C)cc2)cc1	8	30	4	3	28µM*
